# Screens (PubChem BioAssay)
# RBX1-CUL1 inh: inhibitors of human ROC1-CUL1 ubiquitin ligase activity; in vitro K48 di-Ub FRET, acceptor:donor ratio, 45 min; inhibition, % at 10 µM; P62877+Q13616; AID 1347404; 140,000 compounds, 0.6% hits; in the data active means inhibition above about 25%
# Target sequence (P62877 whole entry, looked up): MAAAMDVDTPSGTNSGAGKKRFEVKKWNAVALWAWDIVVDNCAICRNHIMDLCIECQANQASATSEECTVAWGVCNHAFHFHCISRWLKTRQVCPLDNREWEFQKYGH
# Target sequence (Q13616 whole entry, looked up): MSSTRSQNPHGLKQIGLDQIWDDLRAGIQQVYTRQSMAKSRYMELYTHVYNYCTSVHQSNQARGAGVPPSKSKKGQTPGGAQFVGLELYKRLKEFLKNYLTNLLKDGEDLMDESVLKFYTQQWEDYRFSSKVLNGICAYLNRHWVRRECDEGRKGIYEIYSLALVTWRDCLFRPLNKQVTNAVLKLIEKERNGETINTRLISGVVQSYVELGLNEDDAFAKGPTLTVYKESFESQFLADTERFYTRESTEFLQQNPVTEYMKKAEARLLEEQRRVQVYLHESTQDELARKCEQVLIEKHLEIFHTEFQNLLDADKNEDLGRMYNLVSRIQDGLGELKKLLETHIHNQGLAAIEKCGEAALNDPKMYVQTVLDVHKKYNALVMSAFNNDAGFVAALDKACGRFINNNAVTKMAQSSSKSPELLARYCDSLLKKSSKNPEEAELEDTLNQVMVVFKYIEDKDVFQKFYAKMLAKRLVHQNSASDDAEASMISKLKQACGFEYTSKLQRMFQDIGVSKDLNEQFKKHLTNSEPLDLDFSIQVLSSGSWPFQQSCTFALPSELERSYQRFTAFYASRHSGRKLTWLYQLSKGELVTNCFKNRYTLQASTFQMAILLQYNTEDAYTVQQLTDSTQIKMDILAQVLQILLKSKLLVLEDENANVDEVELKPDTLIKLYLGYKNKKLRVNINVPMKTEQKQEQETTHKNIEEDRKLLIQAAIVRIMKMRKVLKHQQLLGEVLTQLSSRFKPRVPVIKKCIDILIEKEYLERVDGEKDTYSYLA
# Numbers stand for hits; i = inactive. This excerpt belongs to a sample that is enriched for hits.
SMILES,RBX1-CUL1 inh
COc1ccccc1CCN1CCC(CN(C)C(=O)Cc2nonc2C)CC1,i
Cc1ccc(NC(=O)C(C(=O)Nc2ccc(C)cc2)C2=NC(C)(C)Cc3ccccc32)cc1,i
O=[N+]([O-])c1ccccc1C=Nc1ccccc1Cl,i
CCC(=O)N1CCN(c2ccc(NCc3cc(Cl)c(OCc4ccccc4)c(OC)c3)cc2)CC1,i
CC1CCN(S(=O)(=O)c2ccc(NC(=O)C(Sc3ccccc3)c3ccccc3)cc2)CC1 (stereo not drawn),i
O=C1S/C(=C\c2cc(Br)cc(Br)c2O)C(=O)N1c1ccc(Cl)cc1,31.5
O=C(Oc1ccc2ccc(OC(=O)c3cccc(F)c3)cc2c1)c1cccc(F)c1,i
CCOC(=O)C(NC(C)=O)(Nc1cccc(Cl)c1)C(F)(F)F (stereo not drawn),i
CCc1ccc(S(=O)(=O)N2CCN(C(=O)C3CC3)CC2)cc1,i
CC(=O)c1nn(-c2ccc(Cl)cc2)c(C)c1C(C)=O,i
Cc1ccc(-c2ccccc2)n1-c1ccc(C(=O)O)cc1,i
O=C(COc1ccccc1)Nc1ccc(S(=O)(=O)Nc2nccs2)cc1,i
CCN=C1CC=CC=C(C(=O)/C=C/c2cccc(Cl)c2Cl)C1=O,38
O=C(NCc1ccco1)c1nn2c(C(F)(F)F)cc(-c3cc(Br)cs3)nc2c1Br,i
CC(C1=C(c2c(N)ccc3ccccc23)CC(C)(C)CC1=O)c1ccccc1C(=O)O (stereo not drawn),i
C1=CC2(CCCCC2)Oc2c1ccc1ccccc21,i
COc1ccc(NC(=O)c2nn(C)c3c2CSc2ccc(C)cc2-3)cc1OC,i
CCOC(=O)c1nn(-c2cccc(OC)c2)c(C)c1C(C)=O,i
Cc1ccc(C(=O)c2coc3ccc(Br)cc3c2=O)cc1,i
O=C1C2C(c3ccc(Br)cc3)OC3(C(=O)c4ccccc4C3=O)C2C(=O)N1c1cccc([N+](=O)[O-])c1 (stereo not drawn),59.3
Cc1cc(Br)ccc1NC(=O)CSc1nncn1C,i
COc1ccc2ccccc2c1CNC(=O)CCn1nnnc1CN1CCOCC1,i
CC(NC(=O)c1ccccc1F)c1ccccc1 (stereo not drawn),i
Cc1cc(Cl)c2c(N)c(C)cc(C)c2n1,91
Cc1ccc(N2NC(=O)/C(=C/c3ccc(-c4ccccc4F)o3)C2=O)cc1C,i
SMILES,RBX1-CUL1 inh
COc1ccc(S(=O)(=O)N2CCCCC2)cc1C(=O)Nc1ccccc1F,i
O=C1c2ccccc2-c2c1c(O)c(O)c(-c1ccccc1)c2-c1ccccc1,102.1
CCSc1nc2ccc(NC(=O)c3sc4nc(-c5cccc(OC)c5)ccc4c3N)cc2s1,i
CCOc1ccccc1/C=C1\C(=O)NN(c2ccc(Br)cc2)C1=O,i
Cc1ccc(C(=O)O)cc1-c1ccc(/C=C2\SC(=O)N(Cc3ccc(F)cc3)C2=O)o1,i
CC(=O)c1ccccc1Sc1ccc(Cl)cc1,i
Cc1ccc(CNC(=O)N=C2CN(CC(C)C)C(=O)c3ccccc32)cc1,i
CC(C)CCCC(C)C1CCC2[C@@H](C(=O)O)C([C@@]3(C)CCC=CC3=O)CC[C@]12C (stereo partly drawn),97
CC(/C=C1\SC(=S)N(CC(=O)O)C1=O)=C\c1ccccc1,i
CC(=O)C(C(C)=O)C1=C(Br)C(=O)C(=O)c2c(C(=O)c3ccccc3)coc21,i
O=c1c2ccccc2nnn1Cc1ccccc1,i
C=CCOc1ccc(/C=C2\C(=O)NC(=S)N(c3cccc(Cl)c3Cl)C2=O)cc1,i
CCN(CCN1CCCCC1)c1ccc(C2CCCC2)cc1,i
CCCc1cc(CN(C)C(=O)CC2(c3ccccc3Cl)CC(=O)N(CCN(C)C)C2=O)[nH]n1 (stereo not drawn),i
CCN=C1CC=CC=C(C(=O)/C=C/c2ccc(C#N)cc2)C1=O,i
COC(=O)C1(C(F)(F)F)N=C(c2ccc(Cl)cc2Cl)OC(N(C)C)=N1 (stereo not drawn),i
Nc1ccc(S(=O)(=O)N2CCc3ccccc32)cc1,i
CCc1ccc(NC(=O)CN2CCN(C3CCCCC3)C(=O)C2=O)cc1,i
O=C1NC(=S)N(c2ccccc2)C(=O)/C1=C/c1cc([N+](=O)[O-])c(O)cc1O,94.5
NS(=O)(=O)c1ccc(-c2ccc(/C=C3\C(=O)NC(=S)N(c4cccc5ccccc45)C3=O)o2)cc1,i
O=C1NN(c2ccc(Cl)c(Cl)c2)C(=O)/C1=C\c1c2ccccc2cc2ccccc12,i
CN(C(=O)CCC(=O)O)C1CCCCC1,i
CCC(CC)C(=O)Nc1ccccc1C(=O)O,i
O=C1/C(=C\c2ccco2)SC(=S)N1c1cccc(O)c1,i
CCCCCc1nc2sc3c(c2c(=O)n1NC(=O)Cc1ccccc1)CCCC3,i
SMILES,RBX1-CUL1 inh
CC(C)C(C(=O)O)N1C(=O)/C(=C/c2ccc(F)cc2)SC1=S (stereo not drawn),i
O=C1CSC2=NC3=C(CCC/C3=C\c3ccc(Br)cc3)C(c3ccc(Br)cc3)N12 (stereo not drawn),i
O=C(c1cn(CCN2CCCCC2)nn1)N1CCCN(Cc2cccs2)CC1,i
COc1ccccc1N1C(=O)NC(=O)/C(=C\c2ccc(OC)c([N+](=O)[O-])c2)C1=O,i
CCOC(=O)C1(Cc2ccc(OC)cc2)CCN(C(=O)c2ccc(=O)n(C)n2)CC1,i
O=C(O)c1cc(-c2ccc(CC3=NC(=O)N(Cc4ccccc4)C3=O)o2)ccc1Cl,57.7
CCN(CC)C(=O)Cn1cc(C(=O)N(C)C(C)c2cccs2)nn1 (stereo not drawn),i
Cc1cccc2c(C(=O)N(C)C)cc(-c3cnn(Cc4ccccc4)c3)nc12,i
N#Cc1ccccc1CN1C(=O)S/C(=C/c2ccc(-c3ccc(Cl)c(C(=O)O)c3)o2)C1=O,42.3
CCOc1ccc(OCC)c(N2C(=O)NC(=O)/C(=C\c3cccs3)C2=O)c1,i
O=C1NN(c2cccc(Cl)c2)C(=O)/C1=C/c1cccs1,i
CCOc1ccc(/C=C2/C(=O)NN(c3ccc(Cl)cc3)C2=O)cc1OC,i
Cc1[nH]c2c(C(=O)N3CCOc4ccc(CN5CCN(c6ccccn6)CC5)cc4C3)cccc2c1C,i
COc1ccc(C(=O)c2coc3c2C(=O)C(=O)C(Br)=C3)cc1,102
Nc1c(C(=O)Nc2cc(C(F)(F)F)ccc2Cl)sc2nc(-c3ccccc3)cc(-c3ccccc3)c12,i
O=C(NCCc1nc(-c2ccccc2)cs1)C1CC(Cc2ccccc2)=NO1 (stereo not drawn),i
O=c1oc2c(cc(NS(=O)(=O)c3ccc(Br)cc3)c3ccccc32)s1,i
C#CCOC(=O)c1ccc(OC)cc1,i
CCC(C)NC(=O)c1c2nc3ccccc3nc2n2c1[nH]c(=O)c1ccccc12 (stereo not drawn),53
CC1=NN(c2ccccc2)C(=O)/C1=C/c1ccc(OCCCOc2ccccc2)cc1,i
O=C1C(=O)N(c2nnc(SCc3ccc(F)cc3)s2)C(c2cccc(Oc3ccccc3)c2)C1C(=O)c1cc2ccccc2o1 (stereo not drawn),41
C=CCSC1=NC(=O)CC(c2cccc(OC)c2)C1C#N (stereo not drawn),i
O=C(Nc1cc2nn(-c3ccccc3)nc2cc1Cl)c1ccccc1Br,i
COc1ccc(NS(=O)(=O)c2ccc3c(c2)[C@H]2C=CC[C@H]2[C@@H](c2ccc(C(=O)O)cc2)N3)cc1,97
CCOc1cc(C(=O)NNC(=S)Nc2ccc(Oc3ccccc3)cc2)cc(OCC)c1OCC,i
Cc1cccc(-c2cc(C(=O)Nc3nc4ccccc4[nH]3)c3ccccc3n2)c1,i
Cc1ccc(C(=O)CC(C(N)=O)N2CCCC2=O)c(C)c1C (stereo not drawn),i
